# Assay results published in ChEMBL document CHEMBL3988442, “University of Dundee, Small-Polar-MMV Screening Library” (2021).
# Among all 48,000 compounds or so, about 13,000 (27%) showed an effect of 50% or more. The list shows a part of the results.
# Test system: Wolbachia pipientis
# Experiment: Anti-Wolbachia Cell-Based Screen
# Type: functional
# Set-up: scale not given: in the data most compounds retested in dose-response had high values
# Conditions: 5 µM
row,SMILES,Percent Effect [%]
1,Cc1ccoc1-c1nnc(CN2CCCC(Cn3cncn3)C2)o1 (configuration not stated),-5.411
2,Cc1cccc(CN2CCC3(CCCN(C(=O)N4CCCC4)C3)C2=O)n1.O=C(O)C(F)(F)F (configuration not stated),-13.65
3,O=C(NC[C@H]1OC[C@@H](NC2CCCCC2)[C@@H]1O)Nc1ccccc1,2.791
4,Cc1cc(C(=O)N2C[C@H]3CC[C@@H]2CN(Cc2ccccn2)C3)nc(N)n1,2.343
5,CCC1CN(c2cnn(C)c(=O)c2Cl)CCO1 (configuration not stated),22.68
6,Cc1ccc(-c2nc(CCNC(=O)NC3CCN(C)CC3)co2)cc1,-5.87
7,CCn1ncc2c1C(COCC1CC1)N(Cc1nccs1)CC2.O=C(O)C(F)(F)F.O=C(O)C(F)(F)F (configuration not stated),-10.7
8,O=C(CN1CCCCC1Cn1cncn1)NCCOc1ccccc1 (configuration not stated),140
9,Cc1c[nH]c(C2CN(Cc3ccccc3C(=O)O)CCO2)n1 (configuration not stated),102.8
10,O=C(NCc1cc2n(n1)CCCN(Cc1ccc(Cl)s1)C2)C1CCC1,-18.59
11,Cc1cnn(CC2CN(Cc3nnc(C4CC4)o3)CCO2)c1 (configuration not stated),-1.438
12,CN(CCc1ccccc1)C1CCCN(Cc2nccn2C)C1 (configuration not stated),-2.668
13,O=C(NCc1ccncc1)c1ccc(Cl)cc1F,1.231
14,CCOCC(=O)NCC(C)(O)c1cc(C)oc1C (configuration not stated),5.951
15,CCNC(=O)NC(=O)CNC1(c2noc(C)n2)CCCC1,91.61
16,CC(O)CN(CC(=O)NC(=O)NCC(F)(F)F)c1ccccc1 (configuration not stated),-9.09
17,COCCN1C(=O)CC[C@@H]2[C@H]1CCN2C(=O)N(C)C,4.27
18,COC[C@@]12CC[C@@H](N3CCOCC3)C[C@H]1CCN(c1cnccn1)C2,11.4
19,O=C1CN(Cc2nnc(-c3ccc(Br)cc3)o2)CCN1,-13.92
20,O=C(NCCc1nnc2n1CCCCC2)N1CCC2(CCOC2)C1 (configuration not stated),10.36
21,NC(CC1CCCC1)c1ccc(Oc2ccccc2)cc1 (configuration not stated),-4.539
22,CCc1cnc(NCc2nc(CSC)no2)nc1,19.97
23,CN1C(=O)CCC12CCCN(C(=O)c1ccncc1F)C2.O=C(O)C(F)(F)F (configuration not stated),113.9

row,SMILES,Percent Effect [%]
1,N#Cc1ccc(CN2C[C@@H]3OCC(=O)N[C@@H]3C2)cc1,-14.55
2,COCCN(Cc1sccc1C)c1nc(C)nc2sccc12,-3.328
3,O=C(Nc1cnccn1)[C@@H]1COC[C@H]2CN(C3CCCC3)C[C@H]21.O=C(O)C(F)(F)F,2.256
4,CCc1nc(CN2CCCN(Cc3cnn(C)c3)CC2)no1,-7.215
5,O=C(O)C(F)(F)F.O=C1CC[C@H]2[C@H](CCN2S(=O)(=O)C2CC2)N1CCN1CCCC1,79.45
6,CCS(=O)(=O)N1Cc2c(Cn3ccnc3)nn(C)c2C1,-18.78
7,O=C1NCCCCC1NC(=O)C1(c2cccc(Cl)c2)CC1 (configuration not stated),-14.19
8,Cc1ccc(C)c(OCc2cc(C(=O)N(C)Cc3nonc3C)no2)c1,-9.317
9,CC1CCC(NS(=O)(=O)CC(=O)NC(C2CC2)C2CC2)CC1 (configuration not stated),99.55
10,CC(C)(C)c1ncc(C(=O)NCCNc2ncccn2)s1,108.5
11,Cc1nc2ccnn2c(C)c1CCC(=O)N1CCC(C(N)=O)CC1,1.242
12,CCS(=O)(=O)N1CCC2(CCC(N3CCCC3)c3ccccc32)CC1.O=C(O)C(F)(F)F (configuration not stated),6.992
13,Cc1nn2c(NCC(N)=O)cc(-c3ccccc3)nc2c1C,1.327
14,CN1N=C(C(=O)N2CCCC(CCc3cccc(F)c3)C2)CCC1=O (configuration not stated),-39.97
15,CN1CCN(C(=O)C2(S(C)(=O)=O)CCCC2)Cc2ccccc21,-5.505
16,CCc1cccc(OC2CN(C(=O)[C@@H](N)CCSC)C2)c1,3.54
17,Cc1cc(C)nc(C2CCCN2C(=O)c2cnco2)n1 (configuration not stated),140.7
18,O=S(=O)(c1ccccc1)N1CCCCC1c1cc[nH]n1 (configuration not stated),7.34
19,Cc1cccc(N2N=C(C(=O)NC(C)Cc3ccco3)CCC2=O)c1 (configuration not stated),19.33
20,COCCN1CC[C@@H](O)[C@@H]1Cc1ccccc1.O=C(O)C(F)(F)F,8.923
21,O=C(NCc1ccc2c(c1)OCO2)[C@@H]1C=CCN1c1ncccn1,142.5
22,COCCN(Cc1ccco1)Cc1nc(-c2ccsc2)no1,17.38
23,Cc1ccccc1OCCSc1nnc(CC2CCS(=O)(=O)C2)n1C (configuration not stated),3.275

row,SMILES,Percent Effect [%]
1,CCOC(=O)NCCNC(=O)c1cc(Br)cn1C(C)C,-7.035
2,N[C@H]1CN(C(=O)Cc2ccc(CO)cc2)C[C@@H]1C1CC1,-4.225
3,Cc1nc(N(C)C)nc(-c2cccc(-c3ccn(CCCO)n3)c2)c1C,91.5
4,O=C(c1scc2c1OCCO2)N1CCOC(Cc2cccc(F)c2)C1 (configuration not stated),-18.9
5,CC(C(=O)NCCOc1ccc2c(c1)OCO2)n1cncn1 (configuration not stated),5.572
6,CCN(C(C)=O)c1nc(CN2CCCC2Cn2cncn2)cs1 (configuration not stated),93.1
7,COc1ccc(N2CCC(NC(=O)c3ccc(C#N)cc3)CC2)cc1,89.14
8,NC(=O)C1CCN(C(=O)c2cc(S(=O)(=O)N3CCCCC3)cs2)CC1,2.088
9,Cc1cccc(-n2nc(CC(C)C)nc2CCCC(N)=O)c1,10.56
10,CC(C)OCc1ncn2c1CN(CC1CC1)CCC2.O=C(O)C(F)(F)F,10.37
11,Cc1n[nH]c(C2CN(C(=O)c3cc(C4CC4)[nH]n3)CCO2)n1 (configuration not stated),6.266
12,Cc1cc(C)n(CC2CCCN2C(=O)c2ccc(N(C)C)nn2)n1 (configuration not stated),107
13,CC(C)c1ccc(CN2CCC(CNS(=O)(=O)C3CC3)C2)cc1 (configuration not stated),-21.58
14,CCCc1nnc(NC(C)c2ccc3c(c2)OCCO3)o1 (configuration not stated),16.29
15,CCC(=O)c1cccc(S(=O)(=O)NC(C)C#N)c1 (configuration not stated),-8.003
16,O=C(CN1CC(n2cccn2)C1)NCCc1ccc(F)cc1,97.63
17,CN(c1ccc(C(=O)NCCCN2CCOCC2)c(Cl)c1)S(C)(=O)=O,-4.637
18,COCCO[C@@H]1C[C@H]2CN(C(=O)c3cnccn3)CCN2C1,-15.94
19,CC(O)CCn1ccc2[nH]c(=O)c(C#N)cc2c1=O (configuration not stated),-44.58
20,NCc1cn(CC2CCCN(C(=O)NCc3ccc(Cl)cc3)C2)nn1 (configuration not stated),-34.24
21,Cc1cc(C(=O)N2CCCC(n3ccnc3)C2)c(C)n1C1CC1 (configuration not stated),137.5
